Several values for one entry are separate records, joined by “and”; a condition that tells them apart may be missing. Equal entries are not always repeated. Records with an inconclusive call do not appear. Activity calls are given as the source filed them. Calls follow the shape of the dose curve; as a rule, active = well fitted inhibition curve with a large enough effect; inconclusive = small, poorly fitted or top-dose-only effect; inactive = flat fitted curve, though single readings scatter.
test system: KB-3-1; assay: Cytotoxic Profiling of Annotated Libraries Using Quantitative High-Throughput Screening (AID 1296008); conditions: Five cell lines viability, CellTiter-Glo ATP luminescence, 48-72 h; max response: stronger effect = lower value; also: nearly all actives have a fitted effect of over 60% in size
In short: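 Cytotoxicity was measured as CellTiter-Glo ATP luminescence, read after 10 min at room temperature. Compound treatment of the cells lasted 48 or 72 hr at 37 degrees Celsius in a qHTS format.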
% is scaled to controls: 0 for no effect and ±100 for the full control effect.

| SMILES | max response |
| --- | --- |
| CCCC(C)(COC(N)=O)COC(=O)NC1CC1 (centres undefined) | -23.5% (inactive) |
| C[C@]12CC[C@H]3[C@@H](CCC4=C(Cl)C(=O)CC[C@@]43C)[C@@H]1CC[C@@H]2O | 3.69% (inactive) |
| C[N+]1([O-])[C@@H]2CC[C@H]1CC(OC(=O)C(CO)c1ccccc1)C2 (some centres undefined) | -12.1% (inactive) and -9.46% (inactive) |
| O=[N+]([O-])c1ccc(F)c([N+](=O)[O-])c1 | -19.8% (inactive) |
| CC(C)CCON=O | 10.4% (inactive) |
| S=C=S | -1.39% (inactive) |
| CCC(C)(S(=O)(=O)CC)S(=O)(=O)CC | -12.7% (inactive) |
| S=C(S)N1CCNCC1 | 7.2% (inactive) |
| O=C1C[C@@H]2OCC=C3CN4CC[C@]56c7ccccc7N1[C@H]5[C@H]2[C@H]3C[C@H]46 (tested in a mixture with another compound) | 0.545% (inactive) and 11.6% (inactive) |
| [Cl-].[Cl-].[Hg+2] | -9.23% (inactive) |
| COc1ccc2c3c1O[C@H]1[C@@H](O)C=C[C@H]4[C@@H](C2)NCC[C@@]341 | 2.68% (inactive) and -3.7% (inactive) |
| C#CCN1CC(=O)N(COC(=O)C2C(C=C(C)C)C2(C)C)C1=O (centres undefined) | -3.38% (inactive) |
| COC1=CC=C2[C@H]3Cc4ccc(OC)c5c4[C@@]2(CCN3C)[C@H]1O5 | 16.1% (inactive) and -9.66% (inactive) |
| C[C@]12C=CC(=O)C=C1CC[C@@H]1[C@@H]2CC[C@]2(C)OC(=O)CC[C@@H]12 | 5.64% (inactive) |
